Screening data from PubChem BioAssay.
Shown are actives, neighbours in structure and some others; about 9.9% of the full set was active somewhere.
Tau fibril FP: tau fibrillization inhibition (FP). P10636. K18 P301L tau heparin fibrillization, Alexa594 FP, 6 h. Potency, µM (highest dose often 57.7 µM), hits mostly inhibitors. 0.39% of 280,000 active. AID 1468; active = well fitted curve in the direction sought with a large enough effect; inconclusive = small, poorly fitted or top-dose-only effect, or another doubt; inactive = no such curve, though single readings can be large; an effect the other way counts as inactive or inconclusive; also: nearly all actives have a fitted effect of over 55% in size
Target sequence (P10636 561-689 P618L limits assumed): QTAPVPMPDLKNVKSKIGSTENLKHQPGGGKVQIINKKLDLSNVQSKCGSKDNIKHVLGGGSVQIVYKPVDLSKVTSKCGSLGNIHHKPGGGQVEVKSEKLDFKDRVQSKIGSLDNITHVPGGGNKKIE
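Heparin (20 uM) drove fibril formation of recombinant tau K18 P301L, 15 uM unlabeled with 0.24 uM Alexa 594 label, for 6 hr at 37 C in 100 mM sodium acetate pH 7. Fluorescence polarization (555/632 nm) read 1 hr after 30 uM ThT.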
Tau fluor counter: counter-screen for tau fibril formation inhibitors; tau K18 P301L Alexa594 fluorescence, heparin fibrillization; Potency, µM (doses to about 57.7 µM); 0.93% of 280,000 active; active = well fitted curve in the direction sought with a large enough effect; inconclusive = small, poorly fitted or top-dose-only effect, or another doubt; inactive = no such curve, though single readings can be large; an effect the other way counts as inactive or inconclusive; also: nearly all actives have a fitted effect of over 55% in size
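Human tau K18 P301L (15 uM unlabeled, 0.24 uM Alexa 594-labeled) in 100 mM sodium acetate pH 7 with 20 uM heparin, 6 hr at 37 C. ThT 30 uM added, 1 hr ambient; Alexa 594 FP and total fluorescence read at 555/632 nm.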
HPGD inh: HPGD (human) dehydrogenase inhibition; P15428; purified HPGD, NADH fluorescence kinetic, PGE2 substrate; Potency, µM, actives largely listed as inhibitors; 4.3% of 150,000 active
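20 nM HPGD preincubated 15 min at room temperature with compound in 50 mM Tris-HCl pH 8, 0.01% Tween 20. Started with 1 mM NAD+ and 30 uM prostaglandin E2; NADH fluorescence (360/450 nm) read 5 times over 30-s intervals, last minus first.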
Tau ThT inhib: inhibitors of human tau fibril formation, thioflavin T binding; 2.1% of 270,000 active; Potency, µM (titrated, usually from 57.4 µM), most hits filed as inhibitors; recombinant tau K18 P301L (four-repeat tau fragment), heparin-induced fibrillization, ThT fluorescence; active = well fitted curve in the direction sought with a large enough effect; inconclusive = small, poorly fitted or top-dose-only effect, or another doubt; inactive = no such curve, though single readings can be large; an effect the other way counts as inactive or inconclusive; also: nearly all actives have a fitted effect of over 55% in size
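K18 P301L tau (15 uM + 0.24 uM Alexa 594-tagged), heparin 20 uM, NaOAc pH 7, 6 h 37 C; ThT 30 uM, 1 h RT, ex 450/em 510 nm.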
ALDH1A1 inh: inhibitors of human aldehyde dehydrogenase 1A1; AID 1030; Purified ALDH1A1, NADH fluorescence, propionaldehyde substrate; 7.3% of 220,000 active; Potency, µM (series often up to 75.3 µM), hits mostly inhibitors; P00352
Target sequence (P00352 whole entry, looked up): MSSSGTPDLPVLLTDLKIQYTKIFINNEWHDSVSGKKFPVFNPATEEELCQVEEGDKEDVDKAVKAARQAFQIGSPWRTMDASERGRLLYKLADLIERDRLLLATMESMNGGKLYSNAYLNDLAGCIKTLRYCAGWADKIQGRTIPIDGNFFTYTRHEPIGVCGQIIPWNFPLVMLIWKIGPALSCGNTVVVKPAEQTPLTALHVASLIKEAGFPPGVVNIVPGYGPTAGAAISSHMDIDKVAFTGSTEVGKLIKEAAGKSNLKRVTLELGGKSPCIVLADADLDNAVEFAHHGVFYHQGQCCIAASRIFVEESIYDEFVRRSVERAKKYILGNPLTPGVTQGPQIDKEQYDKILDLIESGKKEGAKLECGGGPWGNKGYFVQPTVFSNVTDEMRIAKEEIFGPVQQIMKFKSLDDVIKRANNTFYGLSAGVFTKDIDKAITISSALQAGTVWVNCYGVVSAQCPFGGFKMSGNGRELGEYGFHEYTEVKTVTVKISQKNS
JMJD2E inh: inhibitors of human JMJD2E histone demethylase | B2RXH2 | JMJD2E catalytic domain, FDH-coupled NADH fluorescence (FDH is formaldehyde dehydrogenase) | Potency, µM (top dose mostly 57.1 µM), hits mostly inhibitors | 1.6% of 230,000 active; also: nearly all actives have a fitted effect of over 50% in size
Hits are given with their value; i = inactive; ? = inconclusive; nt = not tested or not shown; ! = not confirmed by another sample; [ ] = remark or other dose. Unless noted, calls follow the shape of the dose curve; as a rule, active = well fitted inhibition curve with a large enough effect (not every such curve was filed as active); inconclusive = small, poorly fitted or top-dose-only effect, or another doubt; inactive = no such curve, though single readings can be large or run the other way.

SMILES	Tau fibril FP	Tau fluor counter	HPGD inh	Tau ThT inhib	ALDH1A1 inh	JMJD2E inh
Cc1ccc(F)cc1NC(=O)c1ccc(Cn2nc(N3CCN(c4ccccc4)CC3)ccc2=O)o1	i	i	nt	?	nt	nt
Cc1c(N=Nc2c(O)[nH]c(=O)[nH]c2=O)c(=O)n(-c2ccccc2)n1C	?	i	nt	?	i	3.5µM
O=C(O)[C@@H](O)[C@@H](O)C1[O][Sb][O][C@@H]1CO (some centres not stated)	nt	nt	i	nt	i[13.5 µM]	nt
O=C(Nc1ccc(Cl)c(C(F)(F)F)c1)NC1CC2CCCC(C1)N2Cc1ccccc1 (configuration not stated)	28µM	?	nt	i	i	i
CCCCC(=O)N/N=C/c1c(O)n(CCc2ccccc2)c(=O)[nH]c1=O	i	i	nt	i	nt	?
Cc1ccc(-n2c(C)cc(/C=C3/C(=O)NC(=O)N(C)C3=O)c2C)cc1	i	i	i	?	?	i
CCCN1CCC[C@@H]2Cc3cn[nH]c3C[C@H]21	i	i	i	i	i	nt
CCOC(=O)CC(NC(=O)C(Cc1ccc(N(CCCl)CCCl)cc1)NC(C)=O)C(=O)OCC (configuration not stated)	i[2.34 µM]	i	nt	i	25µM	10µM
C[C@@]12CCC(Cl)C[C@H]1CCC1C2CC[C@]2(C)C(=O)CCC12 (some centres not stated)	i	i	i	i	i	i
CCCC/C=C/[C@@H](NP(=O)(c1ccccc1)c1ccccc1)c1ccccc1OC	?	i	i	?	i	i
CNC(=O)O/N=C/C(C)(C)S(C)=O (configuration not stated)	nt	nt	i	nt	28µM	nt
Oc1ccc2[nH]cc(CCCCN3CC=C(c4ccccc4)CC3)c2c1	i	i	i	?	i	i
CCOC(=O)c1cccc(NC(=O)NCc2ccc3c(c2)CCN3C(=O)c2ccccc2)c1	?	?	nt	i	nt	nt
CCC(=O)c1c(O)n(C2CCCCCC2)c(=O)[nH]c1=O	i	i	i	i	25µM	i
COC(=O)[C@H]1C(=O)c2ccccc2O[C@@](C(=O)OC)(c2ccccc2)[C@@H]1c1ccccc1	i[11.6 µM]	i[11.6 µM]	nt	i[11.5 µM]	i[13.5 µM]	nt
C/C(=N\NC(=O)c1ccncc1)c1c(O)n(Cc2ccccc2)c(=O)[nH]c1=O	i	i	nt	?	nt	?
CC(C)NC(=O)N1CCC2(CC1)CCN(C(=O)Oc1ccccc1)CC2	nt	nt	i	nt	i	nt
CC(O)(CS(=O)(=O)c1ccccc1)C(=O)Nc1cccc(C(F)(F)F)c1 (configuration not stated)	i	i	0.0018µM	i	i	i
C=CC1CC=CCC1 (configuration not stated)	nt	nt	i	nt	22µM	nt
NC(=NCc1ccc(Cl)cc1)SCCCc1cnc[nH]1	i	i	i	i	i	i
COc1cc(/C=C2\C(=O)NC(=O)N(c3ccccc3)C2=O)cc(OC)c1O	?	i	32µM	?	?	i
COc1ccc(-c2cc(C(F)(F)F)n3nc(C(=O)N4CCC5(CC4)OCCO5)cc3n2)cc1OC	i	i	13µM	i	10µM	?
OCCBr	nt	nt	i	nt	i	nt
C/C(=N\NC(=O)c1ccccc1O)c1c(O)n(Cc2ccccc2)c(=O)[nH]c1=O	i	?	nt	14µM	?	?
C=CC=O	nt	nt	i	nt	0.022µM	nt
SMILES	Tau fibril FP	Tau fluor counter	HPGD inh	Tau ThT inhib	ALDH1A1 inh	JMJD2E inh
C=C1CCC(O)C/C1=C\C=C1/CCCC2(C)C1CCC2C(C)CCCC(C)C (configuration not stated)	i	i	i	?	?	i
O/N=C/c1c[nH]c2ccccc12	i	i	7.1µM	i	i	i
C[C@@]12CC[C@H](O[C@@H]3O[C@H](CO)[C@@H](O)[C@H](O)[C@@H]3O)C[C@@H]1CC[C@H]1[C@H]2CC[C@@]2(C)[C@@H](C3=CCOC3=O)CC[C@]12O	nt	nt	i	nt	i[13.5 µM]	nt
CCCCC(=O)N/N=C/c1c(O)n(CCc2ccc(OC)c(OC)c2)c(=O)[nH]c1=O	i	i	i	?	i	22µM
C=C1CC[C@H](O)C/C1=C/C=C1\CCC[C@]2(C)[C@H]1CC[C@H]2[C@@H](C)CCCC(C)C	nt	nt	i	nt	i	i
NC(=O)C[N+]1(CC#CC(O)(c2ccccc2)c2ccccc2)CCCC1	i	i	nt	i	i	?
CNc1ccc2oc(C[C@@H]3OC4(CC[C@@H]3C)O[C@H]([C@@H](C)C(=O)c3ccc[nH]3)[C@H](C)C[C@H]4C)nc2c1C(=O)O (some centres not stated)	?	?	nt	32µM	?	nt
[Cd+2].[Cl-].[Cl-]	nt	nt	8.9µM	nt	4µM	nt
NC(Cc1ccc(N(CCCl)CCCl)cc1)C(=O)O (configuration not stated)	?	?	i	28µM	32µM	20µM!
Cc1cc(/C=C2\C(=O)NC(=O)N(c3ccc(Cl)cc3)C2=O)c(C)n1-c1sc2c(c1C#N)CCCC2	i	i	10µM	?	0.25µM	i
O=C(N/N=C/c1c(O)n(Cc2ccc(F)cc2)c(=O)[nH]c1=O)c1ccccc1	i	i	nt	?	i	?
C=CC(C)(C)c1c2c(c(O)c3c(=O)c4ccc(O)c(O)c4oc13)C=CC(C)(C)O2	?	16µM[quencher]	i	?	i	?
CN(C)C1C(=O)C(C(N)=O)=C(O)[C@@]2(O)C(=O)C3=C(O)c4c(O)cccc4[C@@](C)(O)C3CC12 (some centres not stated)	i	i	i	?	i	2.5µM
c1ccc2c(c1)CN1CCCC1=N2	i	i	i	i	i	i
CCc1ccc(C(=O)NN(C(=O)c2cc(C)cc(C)c2)C(C)(C)C)cc1	i	i	i	i	i	i
Cc1sc(-n2c(C)cc(C=C3C(=O)NC(=O)NC3=O)c2C)c(C#N)c1C	i	i	i	i	0.63µM	i
COc1cc(/C=C2\C(=O)NC(=O)N(c3ccccc3)C2=O)c([N+](=O)[O-])cc1OC	i	i	nt	?	?	i
Cc1cc(S(=O)(=O)NCC(C)C)ccc1OCC(=O)N1CCN(Cc2ccccc2)CC1	i	i	i	i	18µM	i
O=C(c1cc(-c2cccnc2)nc2ccccc12)N1CCC2(CC1)OCCO2	i	i	i	i	?	i
CN(C)CCCCCCN(C)C	nt	nt	i	nt	?	nt
CCCNC(=O)c1cnn2c(C)c(Cc3c(C)cc(C)cc3C)c(C)nc12	?	i	nt	?	nt	nt
COc1cccc(CSc2nc(-c3ccccc3OC)nc3c2Cc2c(CO)cnc(C)c2O3)c1	i	i	nt	?	nt	nt
Cc1ccc(OCC(=O)N/N=C\c2ccc(O)c([N+](=O)[O-])c2)c([N+](=O)[O-])c1	i	i	nt	13µM	?	i
CC(C)(C)n1cccc1/C=C1\C(=O)NC(=O)N(c2ccccc2)C1=O	i	i	i	?	1.4µM	i
O=C(N/N=C/c1c(O)n(Cc2ccccc2)c(=O)[nH]c1=O)c1ccncc1	i	i	nt	nt	nt	20µM
